In PubChem BioAssay (Tox21):
Values joined by “and” are separate entries in the source; they are usually repeats but may differ in a detail not shown here. Equal values may be shown once. Inconclusive results are not listed. Active and inactive are the calls of the source. Unless noted, calls come from the whole dose curve; as a rule, active = well fitted curve in the direction sought with a large enough effect in the repeat runs; inconclusive = weak or mixed curves; inactive = no such curve, though single readings can be large; an effect the other way counts as inactive or inconclusive.

Tests used:
[1] = qHTS assay to identify small molecule antagonists of the estrogen receptor alpha (ER-alpha) signaling pathway using the BG1 cell line in the presence of 0.1 nM 17-beta-estradiol - cell viability counter screen (AID 1259241); note: nearly all actives have a fitted effect of over 40% in size
How it was run: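 Cells were plated and left 24 hr, compounds in DMSO were pinned in, 17beta-estradiol was added to 0.1 nM final, and after 22 hr CellTiter-Fluor reagent was added for 30 min before fluorescence was read.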

[2] = target: Estrogen receptor (Homo sapiens) (UniProt P03372); assay: qHTS assay to identify small molecule antagonists of the estrogen receptor alpha (ER-alpha) signaling pathway using the BG1 cell line in the presence of 0.1 nM 17-beta-estradiol (AID 1259244); note: nearly all actives have a fitted effect of over 50% in size; note: potency is the fitted concentration of half-maximal effect
Estrogen receptor (Homo sapiens), sequence (P03372 whole entry, looked up): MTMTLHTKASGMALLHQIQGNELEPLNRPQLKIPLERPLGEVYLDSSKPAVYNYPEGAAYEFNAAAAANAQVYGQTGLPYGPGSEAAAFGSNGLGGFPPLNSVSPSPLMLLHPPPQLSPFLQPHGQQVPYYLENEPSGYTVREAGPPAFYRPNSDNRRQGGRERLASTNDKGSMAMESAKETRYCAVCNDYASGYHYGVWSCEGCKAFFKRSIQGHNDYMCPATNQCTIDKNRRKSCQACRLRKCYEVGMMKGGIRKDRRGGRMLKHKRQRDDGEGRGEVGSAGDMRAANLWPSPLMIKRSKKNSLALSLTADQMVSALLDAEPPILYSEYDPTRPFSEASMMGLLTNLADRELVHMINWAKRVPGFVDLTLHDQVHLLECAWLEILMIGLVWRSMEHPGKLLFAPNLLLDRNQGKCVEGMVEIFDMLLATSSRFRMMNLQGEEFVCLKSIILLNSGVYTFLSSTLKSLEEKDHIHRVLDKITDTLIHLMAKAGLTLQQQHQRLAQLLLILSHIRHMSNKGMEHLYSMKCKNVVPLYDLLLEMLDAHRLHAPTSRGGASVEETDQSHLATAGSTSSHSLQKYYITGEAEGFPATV
How it was run: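 Luciferase signal from VM7Luc4E2 ERE-reporter cells, co-dosed with test compound and 0.1 nM final 17beta-estradiol for 22 h, read with ONE-Glo.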

[3] = qHTS assay to identify small molecule HDAC inhibitors (AID 1259364);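 note: wild-type HCT-116 cells with endogenous class I/II HDAC activity; top concentration of the series differs between compounds; nearly all actives have a fitted effect of over 45% in size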
How it was run: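 HCT-116 wt cells, 1,500/well, overnight attach. Compounds (DMSO) 2 h, 37 °C. HDAC-Glo I/II, 30 min RT. Luminescence.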

[4] = qHTS assay to identify small molecule HDAC inhibitors - cell viability counter screen (AID 1259365); note: series mostly up to about 92 µM; nearly all actives have a fitted effect of over 50% in size
How it was run: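 Counter screen in wild-type HCT-116 cells: compounds dissolved in DMSO are pin-transferred onto overnight-plated cells and left 2hr at 37C. ATP-based CellTiter-Glo luminescence then measures viable cells.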

[5] = qHTS assay to identify small molecule agonists of the sonic hedgehog signaling (Shh) pathway - cell viability counter screen (AID 1259366); note: nearly all actives have a fitted effect of over 50% in size; note: potency is the fitted concentration of half-maximal effect
How it was run: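 Cells are plated at 2,000 per well and left 4hr at 37C, 5% CO2 before compound addition. After 23hr of treatment, CellTiter-Fluor reagent is added for 1hr at 37C and fluorescence is measured.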

[6] = qHTS assay to identify small molecule antagonists of the sonic hedgehog signaling (Shh) pathway - cell viability counter screen (AID 1259367); note: nearly all actives have a fitted effect of over 55% in size; note: potency is the fitted concentration of half-maximal effect
How it was run: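 Fluorescence read-out (CellTiter-Fluor, 1 hr at 37C) taken after 23 hr compound treatment of 3T3 Gli1-Luc cells stimulated with conditioned medium. Cells were seeded at 2,000 per well and pre-incubated 4 hr.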

[7] = qHTS assay to identify small molecule agonists of the sonic hedgehog signaling (Shh) pathway (AID 1259368; calls by dose curve;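 note: NIH/3T3-derived 3T3Gli1-Luc cells carrying a stable Gli1-driven firefly luciferase reporter; series mostly up to about 92 µM; nearly all actives have a fitted effect of over 15% in size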)
How it was run: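 Following a 24 hr incubation with DMSO-dissolved compounds at 37 C, 5% CO2, Gli1-Luc NIH/3T3-derived cells received luciferase reagent for 30 min at room temperature prior to luminescence measurement.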

[8] = target: Estrogen receptor beta (Homo sapiens) (UniProt Q92731); assay: qHTS assay to identify small molecule antagonists of the estrogen receptor beta (ER-beta) signaling pathway (AID 1259378; active = well fitted inhibition curve with a large enough effect in the signal ratio in the repeat runs, not every such curve was filed as active; the % refers to the signal ratio)
Estrogen receptor beta (Homo sapiens), sequence (Q92731 whole entry, looked up, the tested form may be a part): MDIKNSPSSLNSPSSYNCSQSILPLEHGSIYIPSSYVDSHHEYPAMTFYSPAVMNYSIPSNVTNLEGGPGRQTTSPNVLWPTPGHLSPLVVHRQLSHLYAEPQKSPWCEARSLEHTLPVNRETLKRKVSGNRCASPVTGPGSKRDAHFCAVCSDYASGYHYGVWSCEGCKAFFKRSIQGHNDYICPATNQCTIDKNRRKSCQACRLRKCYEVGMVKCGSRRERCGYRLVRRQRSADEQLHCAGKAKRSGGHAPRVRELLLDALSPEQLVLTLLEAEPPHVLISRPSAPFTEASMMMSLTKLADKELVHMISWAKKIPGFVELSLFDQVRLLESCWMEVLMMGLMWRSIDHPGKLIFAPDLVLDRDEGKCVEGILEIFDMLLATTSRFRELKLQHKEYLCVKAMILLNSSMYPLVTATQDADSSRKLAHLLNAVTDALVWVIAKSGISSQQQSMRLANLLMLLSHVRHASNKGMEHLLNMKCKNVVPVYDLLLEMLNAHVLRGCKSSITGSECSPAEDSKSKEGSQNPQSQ
How it was run: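 ER-beta-UAS-bla HEK293T cells in 2% charcoal-stripped FBS medium treated with compound plus 1nM final 17-beta-estradiol for 16 hr at 37C. Beta-lactamase reporter read by FRET substrate fluorescence after 2 hours at room temperature.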

[9] = qHTS assay to identify small molecule agonists of the androgen receptor (AR) signaling pathway in the presence of an antagonist - cell viability counter screen (AID 1259379); note: nearly all actives have a fitted effect of over 25% in size; note: potency is the fitted concentration of half-maximal effect
How it was run: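 Each compound was tested at 15 concentrations on MDA-kb2 cells in the presence of 3.0uM nilutamide. Viability was measured by CellTiter-Fluor fluorescence after a 16 hr incubation at 37C in a CO2-free atmosphere.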

[10] = qHTS assay to identify small molecule agonists of the estrogen receptor beta (ER-beta) signaling pathway - cell viability counter screen (AID 1259380); note: nearly all actives have a fitted effect of over 30% in size
How it was run: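 Compounds dissolved in DMSO were pin-transferred onto ER-beta-UAS-bla HEK293T cells that had settled 6 hr, and exposure ran 16 hr at 37C. Following the reporter read, CellTiter-Glo luminescence after 30 min at room temperature indicated cytotoxicity.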

[11] = qHTS assay to identify small molecule antagonists of the estrogen receptor beta (ER-beta) signaling pathway - cell viability counter screen (AID 1259382); note: series mostly up to about 92 µM; nearly all actives have a fitted effect of over 55% in size
How it was run: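 CellTiter-Glo ATP luminescence measured after the LiveBLAzer read in the same wells; ER-beta-UAS-bla HEK293T cells, 16 hr compound treatment with 1nM 17-beta-estradiol agonist at 37C, 5% CO2.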

[12] = target: Estrogen receptor (Homo sapiens) (UniProt P03372); assay: qHTS assay to identify small molecule agonists of the estrogen receptor alpha (ER-alpha) signaling pathway in the presence of an antagonist (AID 1259383; calls by dose curve; note: top concentration of the series differs between compounds; nearly all actives have a fitted effect of over 15% in size)
How it was run: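 Luminescent ERE-luciferase reporter, VM7Luc4E2 cells (endogenous ER-alpha); 10.0nM ICI-182,780 final; 15-point compound titration; 22hr at 37C; ONE-Glo, 30min RT.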

[13] = qHTS assay to identify small molecule agonists or antagonists of the thyroid stimulating hormone receptor (TSHR) signaling pathway - wild type cell line counter screen (AID 1259384; calls by dose curve)
How it was run: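 Wild-type Hek293 cells, 800/well, 18 h at 37C, then compound with Ro20-1724 for 30 min RT. cAMP by HTRF (cAMP-d2/anti-cAMP cryptate), 1 h RT, fluorescence read. 15 concentrations, triplicates.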

[14] = target: Thyrotropin receptor (Homo sapiens) (UniProt P16473); assay: qHTS assay to identify small molecule antagonists of the thyroid stimulating hormone receptor (TSHR) signaling pathway (AID 1259385; calls by dose curve; note: nearly all actives have a fitted effect of over 20% in size)
Thyrotropin receptor (Homo sapiens), sequence (P16473 whole entry, looked up): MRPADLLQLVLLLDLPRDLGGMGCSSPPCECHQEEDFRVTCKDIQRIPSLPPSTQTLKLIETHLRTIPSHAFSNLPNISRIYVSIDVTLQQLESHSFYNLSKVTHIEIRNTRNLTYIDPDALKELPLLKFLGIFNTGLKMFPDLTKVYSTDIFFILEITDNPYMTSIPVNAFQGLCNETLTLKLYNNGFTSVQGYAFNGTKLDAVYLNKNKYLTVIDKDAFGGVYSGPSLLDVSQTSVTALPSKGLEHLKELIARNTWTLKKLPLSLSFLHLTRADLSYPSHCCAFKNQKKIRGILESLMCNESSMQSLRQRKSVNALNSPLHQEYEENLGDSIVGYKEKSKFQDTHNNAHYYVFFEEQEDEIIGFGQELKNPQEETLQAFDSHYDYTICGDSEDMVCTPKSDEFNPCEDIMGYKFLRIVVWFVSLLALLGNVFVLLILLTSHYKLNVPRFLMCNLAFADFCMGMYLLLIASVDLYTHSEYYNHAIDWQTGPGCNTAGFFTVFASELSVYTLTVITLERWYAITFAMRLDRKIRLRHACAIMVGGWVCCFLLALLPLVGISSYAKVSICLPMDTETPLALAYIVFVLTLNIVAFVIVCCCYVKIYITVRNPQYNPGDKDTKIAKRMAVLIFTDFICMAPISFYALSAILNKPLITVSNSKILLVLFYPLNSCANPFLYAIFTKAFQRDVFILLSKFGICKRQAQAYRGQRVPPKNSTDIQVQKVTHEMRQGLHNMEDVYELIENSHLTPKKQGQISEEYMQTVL
How it was run: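 TSHR-HEK293 cells (800/well) plated 18 h, then compounds with Ro20-1724 and TSH at 1.5 ng/mL final, 30 min at room temperature. cAMP quantified by HTRF (cAMP-d2/anti-cAMP-cryptate, 1 h); 15 concentrations in triplicate.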

[15] = qHTS assay to identify small molecule antagonists of the sonic hedgehog signaling (Shh) pathway (AID 1259369; calls by dose curve; note: nearly all actives have a fitted effect of over 45% in size; note: potency is the fitted concentration of half-maximal effect)
How it was run: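 Read-out is luminescence from a firefly luciferase gene controlled by the Gli1 response element, in 3T3Gli1-Luc cells pre-incubated 4hr then exposed to compounds and conditioned medium for 24hr.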

[16] = target: Androgen receptor (Homo sapiens) (UniProt P10275); assay: qHTS assay to identify small molecule antagonists of the androgen receptor (AR) signaling pathway using the MDA cell line in the presence of 0.5 nM R1881 (AID 1259243); note: nearly all actives have a fitted effect of over 50% in size
Androgen receptor (Homo sapiens), sequence (P10275 whole entry, looked up): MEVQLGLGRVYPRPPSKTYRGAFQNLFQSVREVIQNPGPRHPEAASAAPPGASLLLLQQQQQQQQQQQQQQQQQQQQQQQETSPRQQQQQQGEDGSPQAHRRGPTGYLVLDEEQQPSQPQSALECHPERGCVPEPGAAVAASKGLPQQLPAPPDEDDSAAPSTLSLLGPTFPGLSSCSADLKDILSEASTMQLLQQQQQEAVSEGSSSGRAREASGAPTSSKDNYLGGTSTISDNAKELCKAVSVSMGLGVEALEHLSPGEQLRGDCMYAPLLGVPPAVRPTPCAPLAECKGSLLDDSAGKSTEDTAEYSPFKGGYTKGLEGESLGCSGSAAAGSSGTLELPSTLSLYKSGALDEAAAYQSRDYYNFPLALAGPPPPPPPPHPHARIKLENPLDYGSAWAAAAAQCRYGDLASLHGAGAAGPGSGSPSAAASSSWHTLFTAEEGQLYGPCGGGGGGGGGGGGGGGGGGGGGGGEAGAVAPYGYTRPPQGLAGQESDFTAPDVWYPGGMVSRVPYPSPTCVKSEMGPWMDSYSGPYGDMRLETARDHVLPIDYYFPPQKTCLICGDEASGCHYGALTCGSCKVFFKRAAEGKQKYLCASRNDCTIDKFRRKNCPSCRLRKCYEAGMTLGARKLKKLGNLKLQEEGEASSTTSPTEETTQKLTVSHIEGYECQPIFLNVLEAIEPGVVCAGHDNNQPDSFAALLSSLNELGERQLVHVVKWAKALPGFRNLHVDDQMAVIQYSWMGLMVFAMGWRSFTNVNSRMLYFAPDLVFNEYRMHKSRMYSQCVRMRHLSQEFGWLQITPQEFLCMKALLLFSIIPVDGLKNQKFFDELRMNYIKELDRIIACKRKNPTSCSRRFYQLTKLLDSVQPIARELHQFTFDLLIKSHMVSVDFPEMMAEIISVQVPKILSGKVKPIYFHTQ
How it was run: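 Luminescence from an AR/GR-responsive MMTV-luciferase construct in MDA-kb2 breast carcinoma cells, read 30 min after ONE-Glo, following 16 hr co-treatment with compounds and 0.5 nM R1881.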

[17] = target: Androgen receptor (Homo sapiens) (UniProt P10275); assay: qHTS assay to identify small molecule agonists of the androgen receptor (AR) signaling pathway in the presence of an antagonist (AID 1259381; calls by dose curve; note: nearly all actives have a fitted effect of over 15% in size; note: potency is the fitted concentration of half-maximal effect)
How it was run: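 Plated MDA-kb2 cells (3,000/well) were pre-incubated 5hr, given nilutamide (3.0uM final) or buffer, then dosed with compounds in DMSO at 15 concentrations. Luciferase activity was quantified by luminescence after 16hr at 37C.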

[18] = target: Estrogen receptor beta (Homo sapiens) (UniProt Q92731); assay: qHTS assay to identify small molecule agonists of the estrogen receptor beta (ER-beta) signaling pathway (AID 1259377; active = well fitted activation curve with a large enough effect in the signal ratio in the repeat runs, not every such curve was filed as active; the % refers to the signal ratio; note: potency is the fitted concentration of half-maximal effect)
How it was run: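 Agonist mode cell assay in GripTite HEK293T cells expressing an ER-beta fusion that drives beta-lactamase from an Upstream Activator Sequence; 16 hr compound exposure at 37C, then 2 h LiveBLAzer B/G FRET substrate at room temperature, fluorescence read-out.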

[19] = qHTS assay to identify small molecule phospholipidosis (PLD) inducers (AID 1259344; active = well fitted curve in the direction sought with a large enough effect; an effect the other way counts as inactive or inconclusive)
How it was run: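 Read-out is LipidTOX Red fluorescence (ex 595/em 615) imaged in HepG2 cells after 24 h compound exposure at 37 C, with Hoechst nuclear counterstain (ex 352/em 461) allowing per-cell normalisation.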

[20] = qHTS assay to identify small molecule antagonists of the androgen receptor (AR) signaling pathway using the MDA cell line in the presence of 0.5 nM R1881 - cell viability counter screen (AID 1259242); note: nearly all actives have a fitted effect of over 45% in size
How it was run: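 Cells seeded at 3,000/well and allowed 5 hr at 37C, 0% CO2 before compound transfer and R1881 (0.5 nM final) addition; 16 hr later, live-cell protease fluorescence indicated cytotoxicity.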

Measured: Potency

CCCSP(=S)(OCC)Oc1ccc(SC)cc1 (stereo not given)
not listed: [15] | [16] | [17] | [18] | [19] | [20]
inactive: all other assays above

CCCN(CCC)c1c([N+](=O)[O-])cc(C(C)C)cc1[N+](=O)[O-]
not listed: [3] | [16] | [17] | [18] | [19] | [20]
inactive: all other assays above

CCOP(=O)(SC(C)CC)N1CCSC1=O (stereo not given)
not listed: [2] | [8] | [12] | [16] | [17] | [18] | [19] | [20]
inactive: all other assays above

O=C(O)COc1cc(Cl)c(Cl)cc1Cl
not listed: [2] | [12] | [15] | [18] | [19] | [20]
inactive: all other assays above

O=C(Cc1ccccc1)OCCc1ccccc1
not listed: [3] | [10] | [16] | [17] | [19] | [20]
inactive: all other assays above

CCCC[N+](CCCC)(CCCC)CCCC
inactive: [1] | [2] | [3] | [4] | [5] | [7] | [15] | [10] | [11] | [12]

CCCC(C)(COC(N)=O)COC(=O)NC(C)C (stereo not given)
not listed: [8] | [10] | [11] | [16] | [17] | [18] | [20]
inactive: all other assays above

CCOC(C(=O)OCCN(C)C)(c1ccccc1)c1ccccc1
inactive: [1] | [3] | [4] | [5] | [7] | [15] | [9] | [10] | [11] | [13] | [14]

C=C(Cl)Cl
not listed: [1] | [8] | [12] | [18] | [19]
inactive: all other assays above

CCC(=O)O[C@@H]1C=C2CCC3C(CCC4(C)C3CC[C@@H]4OC(=O)CC)C2CC1 (stereo not given in full)
active: [18] 298 nM | [17] 188 nM
not listed: [1] | [8] | [10] | [12] | [14] | [19]
inactive: all other assays above

CCC1(CCC(C)C)C(=O)NC(=O)NC1=O
not listed: [2] | [12] | [13] | [14] | [15] | [18] | [20]
inactive: all other assays above

Cc1ccc2c(C)cccc2c1
inactive: [1] | [2] | [4] | [5] | [6] | [7] | [9] | [10] | [12] | [13] | [14]

O=C1c2ccccc2C(=O)N1SC(Cl)(Cl)Cl
active: [2] 15.1 µM and 21.7 µM | [5] 12 µM and 9.69 µM | [6] 9.55 µM and 17.2 µM | [9] 26.9 µM and 27.3 µM
inactive: [1] | [3] | [4] | [7] | [18] | [12] | [13] | [14]

O=S(=O)(Cl)Cl
not listed: [3] | [16] | [17] | [18] | [19] | [20]
inactive: all other assays above

CCOP(=S)(S)OCC
not listed: [1] | [8] | [12] | [15] | [18] | [19]
inactive: all other assays above

N#CC1(N=NC2(C#N)CCCCC2)CCCCC1
inactive: [1] | [3] | [4] | [5] | [6] | [7] | [9] | [11] | [13] | [14]
active: [15] 21700 nM

O=C(O)c1cc(I)cc(I)c1I
not listed: [8] | [11] | [15] | [16] | [17] | [18] | [19] | [20]
inactive: all other assays above

O=CC=O
not listed: [1] | [10] | [18]
inactive: all other assays above
